The target in the assay is Bromodomain-containing protein 4 (Homo sapiens) (UniProt O60885). To be noted: Compound concentration 20.0 uM, Protein concentration 2.0 uM, Result type QC Liability.
With `CO[C@H](C)CN1CC[C@@]2(C)c3ccc(O)cc3C[C@@H]1C2(C)C`, the ΔTm was -0.17 °C. The figure for `Cc1nnc2n1-c1sc(CCC(=O)N3CCOCC3)cc1C(c1ccccc1Cl)=NC2` is -0.19 °C.

As for `CN(C(=O)CCOCCOCCOCCOCCNc1cccc2c1C(=O)N(C1CCC(=O)NC1=O)C2=O)[C@H]1CC[C@@]2(C)[C@@H](CC[C@@H]3[C@@H]2CC[C@]2(C)[C@@H](c4ccc5ccncc5c4)CC[C@@H]32)C1` (stereo partly specified), the ΔTm is -2.19 °C. The figure for `C[C@@H](CN1CC[C@@]2(C)c3cccc(O)c3C[C@@H]1C2(C)C)OCc1ccccc1` is -0.17 °C; for `Clc1ccccc1C(c1ccccc1)(c1ccccc1)n1cccn1` it is -0.07 °C; for `C[C@@H](CO)CCC[C@@H](C)[C@H]1CC[C@H]2[C@@H]3CC=C4C[C@@H](O)CC[C@]4(C)[C@H]3CC[C@]12C` it is -3.47 °C.

By ΔTm is commonly meant the shift of the melting midpoint relative to a reference.

The record behind these values is ChEMBL document CHEMBL5308504, “Tm Shift (DSF) assay results for EUbOPEN Chemogenomics Library” (2023).
